In the library only some 6.2% were active in any assay of this set; here they are far more common.
KB-V1 MDR tox: qHTS assay for MDR1-selective chemotherapeutics: Primary screen using the drug-selected MDR subline cells KB-V1. KB-V1 MDR cells viability, CellTiter-Glo, 72 h. Potency, µM (highest dose often 46.1 µM), actives largely listed as cytotoxic. 400,000 tested, 3.4% active; also: % is scaled to controls: 0 for no effect and ±100 for the full control effect; nearly all actives have a fitted effect of over 60% in size
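Readout: CellTiter-Glo luminescence, 10 min after addition. Cells: KB-V1 MDR subline, 72 h at 37 degrees C with compound. Analysis: corrected, normalized data fitted to concentration-effect curves.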
HT1080 IDH1KD tx: qHTS for induction of synthetic lethality in tumor cells producing 2HG: qHTS for the HT-1080-IDH1KD cell line; Potency, µM (series often up to 46.1 µM), for the others: at the top dose activity, negative = toxicity, most hits filed as cytotoxic; AID 686971, 2013; HT-1080 IDH1 knockdown viability, ATP luminescence, 48 h; 360,000 tested, 2% active;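 also: 0% = DMSO wells and -100% = cell-free medium wells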
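Cytotoxicity counter-line: IDH1KD HT-1080, 48 h, CellTiter-Glo. Curves classed by r2, magnitude and activity.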
ATXN viability: Viability Counterscreen for Primary qHTS for Inhibitors of ATXN expression; S2 cells (HEK-293 line with an ATXN2-luciferase reporter) viability, CellTiter-Fluor protease fluorescence, 24 h; Potency, µM (highest dose often 56.7 µM), most hits filed as cytotoxic; 400,000 tested, 0.49% active; AID 651635, 2014; also: nearly all actives have a fitted effect of over 40% in size
ATXN2 expr inh: Primary qHTS for Inhibitors of ATXN expression | HEK-293 ATXN2-luciferase reporter, luminescence, 24 h | Potency, µM (series often up to 57 µM), inactives show top-dose activity change, negative = inhibition, hits mostly inhibitors | 360,000 tested, 0.72% active | AID 1745845, 2022; also: % is scaled to controls: 0 for no effect and ±100 for the full control effect; nearly all actives have a fitted effect of over 55% in size
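qHTS (up to 57 uM final) was run with 24 h compound exposure of reporter cells at 37 °C. Each well was multiplexed: SteadyGlo luminescence measured ATXN2-luciferase expression after a fluorogenic Gly-Phe-AFC viability readout (25 uM final).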
HT1080-NT tox: qHTS for induction of synthetic lethality in tumor cells producing 2HG: qHTS for the HT-1080-NT fibrosarcoma cell line; HT-1080-NT fibrosarcoma viability, CellTiter-Glo ATP luminescence, 48 h; Potency, µM (top dose mostly 46.1 µM), for inactives: top-dose activity, negative = less viability, hits mostly cytotoxic; 360,000 tested, 1.6% active; AID 686970, 2013;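 also: NT is the 2HG producing partner of a matched IDH1 knockdown line; 0% = DMSO-treated cells and -100% = media-only wells without cells; nearly all actives have a fitted effect of over 55% in size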
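HT-1080-NT fibrosarcoma cells (2HG-overproducing), 750 cells/well in RPMI with 5% FBS, dosed after 2 h and incubated 48 h at 37C. CellTiter-Glo luminescence normalized to DMSO and no-cell wells; concentration-response curves fitted and classed.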
KB-3-1 cytotox: qHTS assay for MDR1-selective chemotherapeutics: Primary screen using the parental adenocarcinoma cell KB-3-1; KB-3-1 viability, CellTiter-Glo ATP luminescence, 72 h; Potency, µM (series often up to 46.1 µM), actives largely listed as cytotoxic; 400,000 tested, 1.4% active; AID 1347075, 2019; also: % is scaled to controls: 0 for no effect and ±100 for the full control effect; nearly all actives have a fitted effect of over 60% in size
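Cytotoxicity measured as CellTiter-Glo luminescence after 72 h at 37 C. Compound titrations were pinned onto drug-naive KB-3-1 parental adenocarcinoma cells grown in DMEM with 10% FBS, and normalized data fitted to concentration-response curves.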
Active calls of the source: *; i = inactive; ? = inconclusive; . = no result shown; [ ] = remark or other dose. Calls follow the shape of the dose curve; as a rule, active = well fitted curve in the direction sought with a large enough effect; inconclusive = small, poorly fitted or top-dose-only effect, or another doubt; inactive = no such curve, though single readings can be large; an effect the other way counts as inactive or inconclusive. Potency is read from the fitted curve at half-maximal effect.

SMILES	KB-V1 MDR tox	HT1080 IDH1KD tx	ATXN viability	ATXN2 expr inh	HT1080-NT tox	KB-3-1 cytotox
O=C(/C=C/c1ccco1)Nc1ccc2c(c1)OCO2	?	20.6µM*	i	23.6%	13µM*	?
Cc1ccc2[nH]c(CN3CCC(CO)(CC4CCCCO4)CC3)c(C)c2c1 (centres undefined)	?	13µM*	i	69.7%	?	i
CCc1ccc(C(=O)C[n+]2cccc3cc(OC)ccc32)cc1	i	-16.2%	?	?	-17.1%	13µM*
Cc1[nH]n(-c2ccccc2)c(=O)c1N=Nc1ccccc1O	i	9.2µM*	i	?	14.6µM*	9.2µM*
CC(=O)Nc1c(Cl)cc2c(c1Cl)Cc1cc(C#N)ccc1-2	0.92µM*	-14.4%	i	9.7%	-9.3%	1.16µM*
COc1cc(C(=O)NC2CCN(C)CC2)ccc1Nc1ncc2c(n1)N(Cc1ccccc1)CCC(=O)N2C	?	?	?	27.0%	20.6µM*	?
CCN(c1ccccc1)S(=O)(=O)c1nnc(NC(=O)C(C)Oc2ccccc2)s1 (centres undefined)	i	.	i	5.8%	.	i
O=C(N/N=C\c1c(O)ccc2ccccc12)c1cncc(Br)c1	?	1.03µM*	.	?	?	2.91µM*
CC(=O)/C(N=Nc1cccc(C(F)(F)F)c1)=C(\C)O	i	13.9%	i	-5.4%	13.7%	i
COc1cc(/C=N/NC(=O)c2cc(-c3ccco3)nc3ccccc23)cc(OC)c1O	i	-15.2%	i	11.5%	-24.4%	i
O=C(NCCc1cccs1)c1ccc(Cn2c(SCc3ccccc3)nc3cccnc32)cc1	i	.	?	-4.8%	.	i
Cc1ccc(Cl)cc1N1CCN(C(=O)CCS(=O)(=O)c2ccc3c(c2)oc(=O)n3C)CC1	7.31µM*	.	i	-1.6%	.	i
CC(=O)c1cccc(NC(=O)Nc2sc3nc4n(c(=O)c3c2C)CCC(C)CC4)c1 (centres undefined)	?	.	i	2.3%	.	i
Clc1cccc(-c2cc3nc4c(c(NCc5ccco5)n3n2)CCCC4)c1	20.6µM*	-14.4%	i	96.3%	?	i
CC1CC(C)CN(C(=O)Cn2c(-c3nonc3N)nc3ccccc32)C1 (centres undefined)	i	-3.9%	i	4.5%	-9.3%	i
Cc1ccnc(NC(c2ccccc2F)c2ccc3cccnc3c2O)c1 (centres undefined)	i	.	i	?	.	?
COc1ccc(NS(=O)(=O)c2cccc(NC(=O)c3ccccn3)c2)cc1	10.3µM*	-29.3%	i	.	-28.1%	?
COc1ccc(-n2cnnc2SCC(=O)Nc2cccc(S(=O)(=O)N3CCCCC3)c2)cc1	14.6µM*	1.1%	i	-15.6%	3.3%	i
CCOc1ccc(-n2c(-c3ccc(Br)cc3)c[n+]3c2CCCCC3)cc1	i	?	?	?	8.2µM*	?
Cc1[nH]c2ccc(C(=O)OC(C)C(=O)NCc3ccccc3)cc2c1C (centres undefined)	16.4µM*	?	?	-16.3%	?	16.4µM*
CCOC(=O)/C(C#N)=C1/SC(C)C(=O)N1c1ccc(Br)cc1 (centres undefined)	i	0.0%	i	1.6%	2.2%	i
COc1ccc(C(NC(=O)C(C)C)c2ccc3cccnc3c2O)cc1 (centres undefined)	?	?	i	3.16µM*	1.64µM*	i
